PubChem BioAssay (NCATS)
Results filed as inconclusive are left out. Where a call stands in place of a potency, no number is given. Unmarked numbers belong to inactive results. Calls of active or inactive are those of the source. Calls follow the shape of the dose curve; as a rule, active = well fitted curve in the direction sought with a large enough effect; inconclusive = small, poorly fitted or top-dose-only effect, or another doubt; inactive = no such curve, though single readings can be large; an effect the other way counts as inactive or inconclusive.

Experiments:
[1] = tested on: UISO; test: qHTS assay to identify novel small-molecules to repurpose for Merkel cell carcinoma treatment (AID 1296009); conditions: MCC and control cell lines, CellTiter-Glo viability, 72 h; series mostly up to 46 µM; also: nearly all actives have a fitted effect of over 60% in size
Summary of the method: (§1)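 Dose-response viability screen; 72 hr exposure at 37 degree celsius; CellTiter-Glo added, 10 min room temperature, luminescence read; RLUs scaled between no-cell and DMSO wells.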

[2] = tested on: WaGa; test: as above; conditions: MCC and control cell lines, CellTiter-Glo viability, 72 h; series mostly up to 46 µM
Summary of the method: as §1

[3] = tested on: C33A; test: Primary qHTS to identify gynecologic anti-cancer compounds using libraries of approved drugs and bioactive compounds (AID 1345084); conditions: Gynecologic cancer cell panel viability, ATPlite luminescence, 48 h; series mostly up to 57.5 µM; also: nearly all actives have a fitted effect of over 55% in size; also: potency is read from the fitted curve at half-maximal effect
Summary of the method: (§2)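 ATP-based viability (ATPlite), 1,000 cells/well, 16 h pre-incubation, 48 h compound at 37 C, 5% CO2, 15 min RT before read.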

[4] = tested on: CAOV3; test: as above; conditions: Gynecologic cancer cell panel viability, ATPlite luminescence, 48 h; series mostly up to 57.5 µM
Summary of the method: as §2

[5] = tested on: CASKI; test: as above; conditions: Gynecologic cancer cell panel viability, ATPlite luminescence, 48 h; series mostly up to 57.5 µM
Summary of the method: as §2

[6] = tested on: Es-2; test: as above; conditions: Gynecologic cancer cell panel viability, ATPlite luminescence, 48 h; series mostly up to 57.5 µM
Summary of the method: as §2

[7] = tested on: HeLa; test: as above; conditions: Gynecologic cancer cell panel viability, ATPlite luminescence, 48 h; series mostly up to 57.5 µM
Summary of the method: as §2

[8] = tested on: Hek293T; test: as above; conditions: Gynecologic cancer cell panel viability, ATPlite luminescence, 48 h, control line for the selectivity index; series mostly up to 57.5 µM
Summary of the method: as §2

[9] = tested on: JEG-3; test: as above; conditions: Gynecologic cancer cell panel viability, ATPlite luminescence, 48 h; series mostly up to 57.5 µM
Summary of the method: as §2

[10] = tested on: OV90; test: as above; conditions: Gynecologic cancer cell panel viability, ATPlite luminescence, 48 h; series mostly up to 57.5 µM
Summary of the method: as §2

SMILES	Potency [1]	Potency [2]	Potency [3]	Potency [4]	Potency [5]	Potency [6]	Potency [7]	Potency [8]	Potency [9]	Potency [10]
CN1[C@@H]2CC[C@H]1CC(OC(=O)c1c[nH]c3ccccc13)C2 (stereo not given in full)	inactive	inactive	inactive	inactive	inactive	inactive	inactive	inactive	inactive	inactive
Cc1c(F)c(N2CCNC(C)C2)cc2c1c(=O)c(C(=O)O)cn2C1CC1 (stereo not given)	inactive	inactive	inactive	inactive	inactive	inactive	inactive	inactive	inactive	inactive
CC(=O)CC(c1ccc([N+](=O)[O-])cc1)c1c(O)c2ccccc2oc1=O (stereo not given)	inactive	inactive	inactive	inactive	inactive	inactive	inactive	inactive	inactive	inactive
Cc1ccc(Nc2c(F)cccc2Cl)c(CC(=O)O)c1	inactive	inactive	inactive	inactive	inactive	inactive	inactive	inactive	inactive	inactive
Cc1ncc(CSSCc2cnc(C)c(O)c2CO)c(CO)c1O	inactive	inactive	inactive	inactive	inactive	inactive	inactive	inactive	inactive	inactive
O=C1OC(c2ccc(O)cc2)(c2ccc(O)cc2)c2ccccc21	inactive	inactive	inactive	inactive	inactive	inactive	inactive	inactive	inactive	28.2 µM (active)
Nc1nc2ncc(CNc3ccc(C(=O)N[C@@H](CCC(=O)O)C(=O)O)cc3)nc2c(=O)[nH]1	inactive	inactive	inactive	inactive	inactive	inactive	inactive	inactive	inactive	inactive
CCOC(=O)c1cccc(N)c1	inactive	inactive	inactive	inactive	inactive	inactive	inactive	inactive	inactive	inactive
C[C@]12C=CC(=O)C=C1[C@@H](F)C[C@@H]1[C@@H]2[C@@H](O)C[C@@]2(C)[C@H]1CC[C@]2(O)C(=O)CO	inactive	inactive	inactive	inactive	inactive	inactive	inactive	inactive	inactive	inactive
CC1=C(C(=O)O)N2C(=O)[C@@H](NC(=O)[C@H](N)c3ccc(O)cc3)[C@H]2SC1	inactive	inactive	inactive	inactive	inactive	inactive	inactive	inactive	inactive	inactive
CCOC(=O)OC(C)OC1=C(C(=O)Nc2ccccn2)N(C)S(=O)(=O)c2ccccc21 (stereo not given)	inactive	inactive	inactive	inactive	inactive	inactive	inactive	inactive	inactive	inactive
O=c1ccc2ccccc2o1	inactive	inactive	inactive	inactive	inactive	inactive	inactive	inactive	inactive	inactive
CCN1CCC[C@H]1CNC(=O)c1c(OC)ccc(Br)c1OC	inactive	inactive	inactive	inactive	inactive	inactive	inactive	inactive	inactive	inactive
CC(=O)Nc1c(I)cc(I)c(C(=O)O)c1I	inactive	inactive	inactive	inactive	inactive	inactive	inactive	inactive	inactive	inactive
CN(C)CC/C=C1/c2ccccc2COc2ccc(CC(=O)O)cc21	inactive	inactive	inactive	inactive	inactive	inactive	inactive	inactive	inactive	inactive
CC1(C)O[C@@H]2C[C@H]3[C@@H]4C[C@H](F)C5=CC(=O)C=C[C@]5(C)[C@H]4[C@@H](O)C[C@]3(C)[C@]2(C(=O)CO)O1	inactive	inactive	inactive	inactive	inactive	inactive	inactive	inactive	inactive	inactive
N[C@@H](CCC(=O)N[C@@H](CS)C(=O)NCC(=O)O)C(=O)O	inactive	inactive	inactive	inactive	inactive	inactive	inactive	inactive	inactive	inactive
COc1ccc(C2C(=O)c3ccccc3C2=O)cc1	inactive	inactive	inactive	inactive	inactive	inactive	inactive	inactive	inactive	inactive
CCN(CC)C(=O)N1CCN(C)CC1	inactive	inactive	inactive	inactive	inactive	inactive	inactive	inactive	inactive	inactive
Oc1cc(O)c2c(c1)O[C@H](c1ccc(O)c(O)c1)[C@H](O)C2	inactive	inactive	inactive	inactive	inactive	inactive	inactive	inactive	inactive	inactive
